Screening results from PubChem BioAssay.
USP17 inh: inhibitors of human USP17 deubiquitinase | A8MUK1 | purified USP17, Ub-rhodamine cleavage fluorescence, 3 h | inhibition, % at 50 µM | hit rate 6.5% among 47,000 | AID 1645855
Target sequence (A8MUK1 whole entry, looked up): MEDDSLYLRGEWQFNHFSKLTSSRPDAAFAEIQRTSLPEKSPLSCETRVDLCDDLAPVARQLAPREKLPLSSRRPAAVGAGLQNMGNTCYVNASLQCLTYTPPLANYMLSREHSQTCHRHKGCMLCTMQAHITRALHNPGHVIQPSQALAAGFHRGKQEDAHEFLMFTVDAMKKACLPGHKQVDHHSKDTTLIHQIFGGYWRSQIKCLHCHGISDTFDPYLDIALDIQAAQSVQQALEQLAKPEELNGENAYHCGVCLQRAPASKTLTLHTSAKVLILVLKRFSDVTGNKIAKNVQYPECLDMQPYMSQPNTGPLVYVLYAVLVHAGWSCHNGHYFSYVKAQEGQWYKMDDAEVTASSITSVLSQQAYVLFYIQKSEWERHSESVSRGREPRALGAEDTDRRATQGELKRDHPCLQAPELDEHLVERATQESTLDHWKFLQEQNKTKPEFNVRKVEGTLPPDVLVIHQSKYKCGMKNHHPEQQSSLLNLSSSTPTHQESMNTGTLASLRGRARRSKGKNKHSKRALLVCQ
USP28 inh: blocks human USP28 ubiquitin-rhodamine cleavage; hit rate 3% among 47,000; inhibition, % at 25 µM; Q96RU2; purified USP28, Ub-rhodamine cleavage fluorescence, 30 min
USP10 block: human USP10 deubiquitinase inhibition. Q14694. purified USP10, Ub-rhodamine fluorescence, 60 min. inhibition, % at 20 µM. hit rate 1.1% among 47,000. AID 1645856
USP7 block: human USP7 deubiquitinase inhibition; purified USP7, Ub-rhodamine cleavage fluorescence; inhibition, % at 20 µM; hit rate 0.3% among 47,000; AID 1645854
USP8 inh: inhibitors of human USP8 deubiquitinase | purified USP8, Ub-rhodamine cleavage fluorescence, 30 min | inhibition, % at 20 µM | hit rate 4.2% among 47,000 | AID 1645853
USP30 inh: blocks human USP30 ubiquitin-rhodamine cleavage | hit rate 5.3% among 47,000 | Q70CQ3 | inhibition, % at 25 µM | purified USP30, Ub-rhodamine cleavage fluorescence
Each line names hits and unclear results; the compound was inactive in the other large screens. A selection: hits, their analogues and other compounds. The true share with any hit is near 13%. Cut-off read from the data, not from the text of the source: active = inhibition above about 30%; inactive = the rest.

Cc1cccc(C)c1NC(=O)Cn1c(=O)c2cccnc2n(-c2ccccc2)c1=O	none
COC(=O)c1ccc2c(=O)n(CCCCCC(=O)NCCc3ccc(OC)c(OC)c3)c(=O)[nH]c2c1	USP8 inh 46, USP30 inh 46
CC1CCN(S(=O)(=O)c2c[nH]c(-c3nnc(C(=O)N4CCCC4)o3)c2)CC1	USP30 inh 46.6
CC1CCN(C(=O)c2c[nH]c3ccc(S(=O)(=O)N(C)Cc4ccccc4)cc3c2=O)CC1	none
CC1=CC[C@]2(C)C[C@@H](O)[C@](O)(C(C)C)C2CC1 (some centres undefined)	USP30 inh 32
COc1ccc(C(NC(=O)c2ccccc2C(=O)O)c2ccccc2)cc1 (centres undefined)	none
CCOC(=O)CNC(=O)N1CCCCCC1c1cccs1 (centres undefined)	none
Cc1ccc(CNC(=O)c2nc(-c3ccncc3)no2)cc1	none
COc1ccc(-c2cc(C(=O)OCC(=O)Nc3cc(C)on3)c3ccccc3n2)cc1OC	USP17 inh 30
CC1CCCN(S(=O)(=O)c2ccc(-n3cnc(C(=O)NC4CC4)c3)nc2)C1 (centres undefined)	USP17 inh 45, USP30 inh 32
CCCCc1ccc(-c2cc(C(=O)NCCN3CCOCC3)c3cc(Br)ccc3n2)cc1	USP30 inh 79
COc1cccc2sc(N3CCN(c4nc5ccccc5s4)CC3)nc12	USP17 inh 77.1
N#Cc1cccc(S(=O)(=O)N2CCc3nc4ccccc4n3CC2)c1	USP17 inh 30.2, USP30 inh 51.3
CC1CCC(Nc2ncnc3c2CN(C2CCNC2)C(=O)CN3C)CC1 (centres undefined)	none
Cc1ccc(C(C)C)cc1C(=O)CC1(O)C(=O)N(CCc2ccccc2)c2ccccc21 (centres undefined)	none
CC1Cc2nc3ccccc3n2CCN1Cc1cccc(C#N)c1 (centres undefined)	none
CC(C)c1ccc(NC(=O)Cn2cnc3c(nc4n3CCCCC4)c2=O)cc1	none
CC(C)C(=O)N1CCC2(CC1)OC(C(=O)Nc1ccncc1)Cn1ccnc12 (centres undefined)	none
Cc1sc(NC(=O)C2CCCC2)nc1-c1ccc2c(c1)CCN2C(=O)C1CCCCC1	none
O=C(Nc1cccc(C(F)(F)F)c1)N1CCCn2c(nc3ccccc32)C1	USP17 inh 36.9, USP28 inh 31.5, USP30 inh 78.7
O=C(NCc1ccccc1Cl)c1ccc(N2C(=O)[C@@H]3Cc4ccccc4CN3C2=O)cc1	none
CSc1nnc(-c2ccc(C(C)(C)C)cc2)n1Cc1ccccc1	USP30 inh 33
c1ccc2c(-c3nc(C4CC4)no3)nnc(NC3CCCC3)c2c1	USP28 inh 36, USP30 inh 39
c1ccc(Cc2nn3c(-c4cccnc4)nnc3c3ccccc23)cc1	USP17 inh 62
CCOc1cc2c(cc1OCC)C1CC(=O)N(c3ccc(Cl)cc3)C(=O)N1CC2 (centres undefined)	none
CCN(c1ccccc1)S(=O)(=O)c1ccc2[nH]cc(C(=O)NCc3cccnc3)c(=O)c2c1	USP8 inh 38
Cc1ccc(S(=O)(=O)Nc2cc(C(F)(F)F)ccc2Oc2ccc(C)c3c2CCC3)cc1	none
CC1OC2CC(O)C1(O)C1=C2C(=O)c2c(O)c3c(c(O)c2C1=O)[C@H](C)O[C@H]1CC(=O)O[C@@H]31 (some centres undefined)	USP17 inh 56
CCOc1ccccc1NC(=O)Nc1cccn2ncnc12	none
Cc1ccc(C2c3c(C)nn(-c4ccccc4)c3Oc3ncn4nc(-c5ccccc5O)nc4c32)cc1 (centres undefined)	USP8 inh 40.6, USP30 inh 34.1
Cc1c(Cl)cccc1NS(=O)(=O)c1ccc(N2CCCCS2(=O)=O)cc1	USP30 inh 40
COc1ccc(NC(=O)CN2CCN(c3ccc(C(C)=O)cc3)CC2)cc1S(=O)(=O)N1CCCCC1	USP17 inh 36, USP30 inh 54
Nc1ccccc1SCc1noc(-c2cccs2)n1	USP28 inh 73
COc1cccc(C2CCNc3ccccc3N2)c1 (centres undefined)	USP17 inh 36.0, USP8 inh 74.0
CN(C)c1ccc(C(=O)Nc2ccc(S(=O)(=O)N3CCCC3)cc2)cc1	USP28 inh 42
CCC(C(=O)Nc1ccc(C)cc1C)n1c(C)nc2onc(C)c2c1=O (centres undefined)	USP17 inh 31, USP30 inh 38
Fc1ccc(-c2nnc3n2-c2ccccc2SC3)cc1	none
NS(=O)(=O)c1ccc(Cl)c(C(=O)OCc2csc(Nc3ccccc3)n2)c1	USP28 inh 70.8
Cc1ccc(OC(C)C(=O)N2CCC(c3nc4ccccc4cc3C(N)=O)CC2)cc1 (centres undefined)	none
O=C(O)c1ccccc1C(=O)Nc1ccc(SC(C(=O)Nc2ccccc2F)c2ccccc2)cc1 (centres undefined)	none
COCCNC(=O)C1(C)Cn2nc(-c3ccco3)cc2C(=O)N1c1ccc(NC(C)=O)cc1 (centres undefined)	none
